From PubChem BioAssay (NCI) come the findings set out here.

This is part of a sample that, as a whole, favours compounds with a hit. Of some 79,000 tested, about 15% had one in any assay. Values without a mark were called inactive. Activity calls are given as the source filed them. Rule as the data show it: active = growth inhibition above about 70%; inactive = the rest.

A short description of the experiment: NCI Yeast Anticancer Drug Screen. Data for the mec2-1 strain (AID 157). As to conditions: S. cerevisiae mec2-1 strain, at 33.0 µM, stronger effect = higher value. In short, it runs like this:
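Yeast mec2-1 mutant treated with compound. Readout: growth inhibition vs vehicle controls.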
On to `O=[N+]([O-])c1cc[n+]([O-])cc1`, for which the growth inhibition is -2%. For `CC1(C)CC(=O)C(/C=N/c2nc(-c3ccccc3)cs2)=C(O)C1` the value was 35%; for `Nc1nc(N)c2nc(CNc3ccc(C(=O)NC(CCC(=O)O)C(=O)O)cc3F)cnc2n1` (stereo unspecified), 93% (active); for `COC(=O)CC1(O)C(/C=C/c2ccccc2)C(C(=O)OC)C(=O)C(C(=O)OC)C1C(=O)OC` (stereo unspecified), -2%. For `CC(C)(C)c1ccc(NS(=O)(=O)c2ccc(N)cc2)cc1` the value was 7%; for `CCN(CC)CCNc1ccc([N+](=O)[O-])c2nc3ccccc3c(N)c12`, -13%. To `CCCCN(CCCC)C(=O)/C=C/c1ccccc1` belongs -4%. As to `O=c1[nH]c(-c2ccccc2)nc2c1sc1nc3ccccc3n12`, the growth inhibition is -19%.

Take `O=[N+]([O-])c1ccc2c(c1)/C(=N/N=C1c3ccccc3Cc3ccccc31)c1cc([N+](=O)[O-])cc([N+](=O)[O-])c1-2`: the growth inhibition is 98% (active).

With `CC(C)C(C)/C=C\C(C)C1CCC2C3=CC=C4CC(O)CCC4(C)C3CCC21C` (stereo unspecified), the growth inhibition was -1%. To `O=C1Nc2ccc(Br)cc2C1=Nc1ccc2c(c1)OCO2` belongs -58%; to `CCCCOCn1c(=O)[nH]c(=O)c2cc(Br)ccc21`, 11%. For `Cc1ccc(S/C(=C\C(=O)O)c2ccccc2)cc1` the value was 8%; for `O=[N+]([O-])/C=C/c1cc(Cl)c(/C=C/[N+](=O)[O-])cc1Cl`, 81% (active). In the case of `Cc1cc(S(=O)(=O)Nc2nnc3cnc4ccccc4n23)c(S)cc1Cl`, the growth inhibition is 19%. For `O=C(/C=C/c1cc(Cl)cc(Cl)c1O)c1cccc(O)c1` the value was 99% (active).
